The whole screen tested about 63,000 compounds, of which about 75 (0.1%) were called active. The list comes from a sample in which actives are over-represented; it also holds similar structures and randomly drawn compounds. Unmarked numbers belong to inactive results. Cut-off read from the data, not from the text of the source: active = inhibition above about 21%; inactive = the rest.
The molecules below were run against Cathepsin B (Homo sapiens) (UniProt P07858) (assay: human cathepsin B inhibitors, primary screen, biochemical, fluorogenic substrate (AID 453;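 note: 0% = enzyme with no compound and 100% = no enzyme blank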)). Conditions: purified cathepsin B, fluorescence, stronger effect = higher value,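 tested at 10 µM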.
COc1ccc(CCNC(=O)C2CCCN(Cc3nc(-c4cccc(Cl)c4)oc3C)C2)cc1OC (centres undefined) showed an inhibition of 3.18%.
CC(Sc1nncs1)C(=O)NCc1ccc2c(c1)OCO2 (centres undefined) gave an inhibition of -5.21%.
In the case of COc1ccc(C2CC(c3ccccc3)Nc3ncnn32)cc1 (centres undefined), the inhibition was 7.13%.
Work on O=C(CCSc1ccccc1)NCCSc1ccccn1 yielded an inhibition of 5.87%.
CC(C)Oc1ccc(C(=O)Nc2cc(=O)n(C)c(=O)n2C)cc1 showed an inhibition of -1.53%.
For COc1cccc(-c2nnc(NC(=O)c3ccc(S(=O)(=O)N(CC(C)C)CC(C)C)cc3)o2)c1, the inhibition was 3.9%.
Molecule CC1=C2C(=O)OC(c3ccoc3)C2(C)CCC1 (centres undefined) has an inhibition of 0.12%.
Cc1cc(NC(=O)CSc2nnc(-c3ccc(Cl)s3)o2)no1 was tested, and the inhibition was 1.24%.
In the case of CN(C)/C=C1\C=C(c2ccccc2)OC1=O, the inhibition was 6.09%.
In the case of COc1ccccc1NC(=O)CSc1nnc(Cc2cccn2C)n1-c1ccc(F)cc1, the inhibition was 2.97%.
In the case of COC(=O)C1=C(C)OC(N)=C(C#N)C1c1cc(OC)ccc1OC (centres undefined), the inhibition was 4.88%.
Cc1ccc(C(C(=O)NC2CCCCC2)N(C(=O)c2csnn2)C2CC2)o1 (centres undefined) was tested, and the inhibition was 4.47%.
Cc1ccccc1CSc1nnc(Cn2c(=O)sc3ccccc32)n1C gave an inhibition of 1.64%.
For Cc1ccc2nc(NC(=O)C3CCN(S(=O)(=O)c4ccc5c(c4)oc(=O)n5C)CC3)sc2c1, the inhibition was 4.26%.
Cc1ccc(CC2CC(=O)N(c3ccc4c(c3)OCCO4)C2=O)cc1 (centres undefined) gave an inhibition of 3.98%.
With Cc1ccc(NC(=O)CSc2nnc(-c3cnccn3)n2Cc2ccco2)cc1C the inhibition was 3.51%.
Cc1cc(NC(=O)CCC(=O)N(c2ccccc2)C(C(=O)NC2CCCC2)c2ccncc2)no1 (centres undefined) showed an inhibition of 0.19%.
CCn1c(CSc2nncn2-c2ccc(OC)cc2)nc2cc(S(=O)(=O)N(C)C)ccc21 was tested, and the inhibition was 5.16%.
With CC(=O)Nc1nonc1-c1nc2ccccc2n1Cc1ccccn1 the inhibition was -4.81%.
CC(NC(=O)CN1CCN(Cc2ccc(Cl)cc2)C1=O)c1ccc2c(c1)OCCO2 (centres undefined) gave an inhibition of 0.3%.
Work on CC(C)c1nc(-c2ccccn2)no1 yielded an inhibition of -4.78%.
Cc1ccccc1Nc1nnc(C)c(=O)[nH]1 was tested, and the inhibition was -0.9%.
With CC(=O)Oc1cc2c(C(=O)NCCN3CCOCC3)c(C)oc2c2ccccc12 the inhibition was -1.15%.
For CN1CCN(c2nc3c(c(=O)[nH]c(=O)n3C)n2Cc2cccc3ccccc23)CC1, the inhibition was 5.25%.
Cc1ccc(NC(=O)CN(C)S(=O)(=O)c2cnc[nH]2)cc1C showed an inhibition of 3.83%.
Molecule Cc1cc(C)c(S(=O)(=O)NCCCN2CCOCC2)cc1Br has an inhibition of 1.5%.
In the case of COc1ccc(NC2CC(=O)N(C)C2=O)cc1 (centres undefined), the inhibition was -3.47%.
CC1(C)C/C(=C(/C#N)C(N)=O)CCO1 showed an inhibition of 9.43%.
In the case of CN(CCC#N)c1ncnc2scc(-c3ccccc3)c12, the inhibition was -3.88%.
CCCCc1nc2ccccc2c(=O)n1NC(=O)c1c(O)c2cccc3c2n(c1=O)CC3 showed an inhibition of -2.29%.
Molecule Cn1c2c(c(=O)n(C)c1=O)CN(Cc1ccco1)CN2 has an inhibition of 2.04%.
O=C(CCCn1c(=O)oc2ccccc21)Nc1cccnc1 was tested, and the inhibition was -0.71%.
c1ccc(CCC2=NCCn3cccc32)cc1 gave an inhibition of 4.22%.
Work on CCCCOC(=O)Nc1nccs1 yielded an inhibition of 2.38%.
In the case of O=C(Nc1nc2ccc(S(=O)(=O)N3CCCC3)cc2s1)C1CCCO1 (centres undefined), the inhibition was -0.69%.
In the case of CCC(c1nnnn1C1CCCC1)N1CCN(C(=O)c2ccco2)CC1 (centres undefined), the inhibition was 4.25%.
COC(=O)CCNc1ccc2c(c1)OCCO2 showed an inhibition of -7.3%.
In the case of O=C(OCC(O)C(O)COC(=O)c1ccccc1)c1ccccc1 (centres undefined), the inhibition was 0.46%.
In the case of CCC(=O)c1ccc(OCC(O)CN2CC(C)OC(C)C2)cc1 (centres undefined), the inhibition was 1.68%.
Nc1nonc1-c1nc2ccccc2n1CCC(=O)O gave an inhibition of 7.32%.
Nc1nonc1-c1noc(-c2ccc(Br)o2)n1 was tested, and the inhibition was 25% (active).
In the case of Cc1ccsc1CNn1cnnc1SCc1ccccc1F, the inhibition was 2.13%.
CC(Sc1nncn1C)C(=O)Nc1ccccc1-c1ccccc1 (centres undefined) gave an inhibition of -1.58%.
In the case of CN(Cc1ccccc1)C(=O)CCNC(=O)Cn1cnc2ccccc2c1=O, the inhibition was -3.16%.
O=C(Nc1ccccc1)c1cccnc1Nc1ccccc1 was tested, and the inhibition was -3.06%.
C=CCn1c(COc2cccc3cccnc23)nnc1SCC(=O)OC gave an inhibition of 6.46%.
COc1ccc(/C(O)=C2/C(=O)C(=O)N(CCCN(C)C)C2c2ccccc2)cc1OC (centres undefined) was tested, and the inhibition was 0.7%.
Cc1noc(/C=C/N(C)C)c1S(=O)(=O)N1CCCC(C(=O)NCc2ccco2)C1 (centres undefined) was tested, and the inhibition was 4.93%.
CCOC(=O)N1CCN(S(=O)(=O)c2cc3c(cc2C)NC(=O)CO3)CC1 gave an inhibition of 1.1%.
With Cc1ccc(C(=O)Nc2ccc3c(c2)OCO3)cc1S(=O)(=O)N1CCCCC1 the inhibition was 49.6% (active).
In the case of CCOC(=O)N1CCC(Nc2c(NCCCN3CCN(c4ccc(OC)cc4)CC3)c(=O)c2=O)CC1, the inhibition was 4.27%.
Molecule CCOc1ccc(/C(O)=C2/C(=O)C(=O)N(Cc3cccnc3)C2c2ccc(N(C)C)cc2)c(C)c1 (centres undefined) has an inhibition of 1.4%.
Molecule O=C(O)CCC(=O)NCc1ccc2[nH]c3c(c2c1)CCCC3 has an inhibition of 3.83%.
Molecule O=C(C1=C(O)C(=O)N(Cc2ccccc2)C1c1cccnc1)c1ccco1 (centres undefined) has an inhibition of -2.37%.
With CC(C)c1nc(N2CCOCC2)c(C#N)c2c1COC(C)(C)C2 the inhibition was 1.28%.
N#CCSc1nc2ccccc2c(=O)n1-c1ccccc1 showed an inhibition of 5.09%.
O=C(c1cccc(C(=O)N2CCc3ccccc32)n1)N1CCc2ccccc21 was tested, and the inhibition was 3.59%.
With Cc1nnc(N(Cc2ccco2)C(=O)c2ccno2)s1 the inhibition was -4.93%.
Work on CCCCCC(=O)Nc1ccc2oc(-c3ccncc3)nc2c1 yielded an inhibition of -2.27%.
With Cc1cccc(N2CCN(C(=O)C3CCN(S(=O)(=O)c4cnc[nH]4)CC3)CC2)c1C the inhibition was 44.5% (active).
With Cc1ccc(Nc2nc(CSc3nnnn3-c3ccccc3)cc(=O)[nH]2)cc1 the inhibition was 1.57%.
O=C(CN1CCOc2ccccc21)N1CCC(Cc2ccccc2)CC1 showed an inhibition of 0.85%.
Work on CCCCN=C(N)/C(C(=O)OCC)=C(\O)c1ccc(OC)cc1 yielded an inhibition of -2.85%.
In the case of COc1cc(C2C(C(=O)c3sc(C)nc3C)=C(O)C(=O)N2CCN(C)C)cc(OC)c1OC (centres undefined), the inhibition was 4.44%.
Work on Cc1nonc1NC(=O)c1ccccc1Br yielded an inhibition of -1.31%.
With CCOC(=O)c1[nH]c2ccccc2c1N=C(C)N(CC)CC the inhibition was -1.09%.
With CC(C)OC(=O)c1sc2nc3c(cc2c1N)C(=O)CCC3 the inhibition was 1.67%.
COc1cc(C2C(C(=O)c3ccc(C)o3)=C(O)C(=O)N2CCc2ccccc2)ccc1O (centres undefined) showed an inhibition of 4.77%.
Fc1ccc(Br)cc1/C=N/n1cnnc1 was tested, and the inhibition was 3.66%.
O=C(Nc1ccc2c(c1)nc1n2CCCCC1)c1cc(S(=O)(=O)N2CCOCC2)ccc1Cl gave an inhibition of -1.57%.
COC(=O)c1ccccc1NC(=O)CN(Cc1ccccc1)S(C)(=O)=O was tested, and the inhibition was -3.25%.
CCOc1ccc(NC(=O)CCC(=O)n2nc(C)cc2C)cc1 was tested, and the inhibition was 8.67%.
Work on CC1COC2C(O1)N(S(C)(=O)=O)CCN2S(C)(=O)=O (centres undefined) yielded an inhibition of 3.14%.
CC(C)OC(=O)c1cc(NC(=O)C2C3CCC(O3)C2C(=O)O)cc(C(=O)OC(C)C)c1 (centres undefined) showed an inhibition of 2.7%.
Work on CC(C)C(=O)N1CCN(c2nc(-c3ccccc3)c3c(c2C#N)CC(C)(C)OC3)CC1 yielded an inhibition of 1.01%.
Work on Cc1cc(=O)oc(C)c1C(=O)NC1CC(C)(C)NC(C)(C)C1 yielded an inhibition of 5.11%.
COc1cccc(N2CCN(C(=O)C3CCCN(S(=O)(=O)c4cnc[nH]4)C3)CC2)c1 (centres undefined) was tested, and the inhibition was -4.17%.
In the case of O=C1Nc2ccccc2C12Nc1ccccc1S2 (centres undefined), the inhibition was -3.59%.
Work on O=C(O)C1CCN(S(=O)(=O)N2CCOCC2)CC1 yielded an inhibition of 4.13%.
For CCOc1ccccc1C1NC(=O)NC(C)=C1C(=O)OCc1ccco1 (centres undefined), the inhibition was 2.19%.
In the case of CCOCCOC(=O)C1=C(C)N(C)C(=O)NC1c1ccccc1F (centres undefined), the inhibition was 1.21%.
Molecule COCCCN1C(=O)C(=O)/C(=C(/O)c2ccc3c(c2)CC(C)O3)C1c1cccnc1 (centres undefined) has an inhibition of 0.25%.
With COC(=O)Nc1nc2ccc(Sc3ccccc3)cc2[nH]1 the inhibition was 4.96%.
O=C(O)C1CCCCC1C(=O)Nc1ccc(Cl)cc1 (centres undefined) was tested, and the inhibition was -2.32%.
In the case of Cn1c(CNc2nc(-c3ccccc3)cs2)nnc1SCC(=O)c1ccccc1, the inhibition was -1.17%.
In the case of O=C1c2cccc3cccc(c23)N1CN1CCN(c2ccccn2)CC1, the inhibition was 2.14%.
CCOc1ccc2c(c1)cc(CN(C(=O)CC)C1CCCCC1)c1nnnn12 gave an inhibition of 10.1%.
With CCCCC(=O)Nc1ccc(C(=O)NCCCn2ccnc2)cc1 the inhibition was -0.94%.
With Cc1cc(NC(=O)Nc2ccccc2)n(-c2ccccc2)n1 the inhibition was 0.02%.
CCOC(=O)C1CCCN(C(=O)C2CCN(c3nnc(-n4cccc4)s3)CC2)C1 (centres undefined) showed an inhibition of 5.94%.
CCOC(=O)N1CCC(NC(=O)CCc2cn(C)c3ccccc23)CC1 was tested, and the inhibition was -2.17%.
Cn1nnnc1SCC(=O)N1CCN(C(c2ccccc2)c2ccccc2)CC1 was tested, and the inhibition was 8.32%.
Work on O=C(CSc1nnc2ccccn12)c1ccccc1 yielded an inhibition of 8.89%.
Molecule Cc1ccc2c(c1)N(CC(=O)N1CCCc3ccccc31)C(=O)C(C)O2 (centres undefined) has an inhibition of 3.31%.
CCOC(=O)N1CCN(S(=O)(=O)c2cc(Br)cc3c2N(C(=O)C2CC2)CC3)CC1 was tested, and the inhibition was 2.46%.
O=C(COc1ccc(Cl)cc1)Nc1ccccc1CO was tested, and the inhibition was -0.12%.
For CN1c2ccccc2-c2nc3ccccc3n2C1c1ccco1 (centres undefined), the inhibition was -10.8%.
O=C1N(Cc2ccc3c(c2)OCO3)c2ccccc2C1(O)c1c[nH]c2ccccc12 (centres undefined) showed an inhibition of -2.6%.
Work on COc1ncnc2c1N=C1CC(C)(C)CC(N)=C1S2 yielded an inhibition of -1.8%.
Work on CCOc1cc(-c2conc2N)cc(OCC)c1OCC yielded an inhibition of 0.88%.
Work on COCCn1c(SCC(=O)Nc2cc(Cl)ccc2OC)nc2c(c1=O)SC(C)C2 (centres undefined) yielded an inhibition of -1.89%.
With Nc1nonc1-c1nc2ccccc2n1Cc1ccc(F)cc1 the inhibition was 73.1% (active).
With N#CCCN(CCC#N)c1nnc(-c2ccccc2)s1 the inhibition was 1.65%.
In the case of CCN(CC)CCCNC(=O)c1cc(-c2cccc(Cl)c2)on1, the inhibition was 4.03%.
With CCOC(=O)c1c(C)nc(-c2ccccc2)nc1NC(=O)C(C)C the inhibition was -1.86%.
In the case of CCOC(=O)CCc1c(C)c(C#N)c2[nH]c3ccccc3n2c1=O, the inhibition was 2.21%.
Molecule COCc1cc(C)nc(Nc2cc(C)ccc2C)c1C#N has an inhibition of 4.86%.
Work on CCCN1CCN(C(=O)Cn2ncc3ccccc32)CC1 yielded an inhibition of 0.47%.
With Cn1c(=O)oc2cc(S(=O)(=O)N3CCC(C(=O)Nc4ccc(OC(F)(F)F)cc4)CC3)ccc21 the inhibition was 1.08%.
